The list is not random: actives were taken first. Their share in the collection is about 2.7%.
PREPL inhibitor: human PREPL enzyme inhibition. Q4J6C6. recombinant PREPL, fluorescence polarization activity-based probe. inhibition, % at 5.96 µM. 0.68% of 320,000 active. AID 2751; in the data active = inhibition above about 43%
PP5 primary: blocks human protein phosphatase 5 activity; 0.18% of 320,000 active; P53041; inhibition, % at 6.7 µM; purified PP5c, OMFP substrate fluorescence;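 active = inhibition above the campaign's mean inhibition across all tested compounds plus 3 SD, cut at about 9.5% in these data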
Target sequence (P53041 whole entry, looked up): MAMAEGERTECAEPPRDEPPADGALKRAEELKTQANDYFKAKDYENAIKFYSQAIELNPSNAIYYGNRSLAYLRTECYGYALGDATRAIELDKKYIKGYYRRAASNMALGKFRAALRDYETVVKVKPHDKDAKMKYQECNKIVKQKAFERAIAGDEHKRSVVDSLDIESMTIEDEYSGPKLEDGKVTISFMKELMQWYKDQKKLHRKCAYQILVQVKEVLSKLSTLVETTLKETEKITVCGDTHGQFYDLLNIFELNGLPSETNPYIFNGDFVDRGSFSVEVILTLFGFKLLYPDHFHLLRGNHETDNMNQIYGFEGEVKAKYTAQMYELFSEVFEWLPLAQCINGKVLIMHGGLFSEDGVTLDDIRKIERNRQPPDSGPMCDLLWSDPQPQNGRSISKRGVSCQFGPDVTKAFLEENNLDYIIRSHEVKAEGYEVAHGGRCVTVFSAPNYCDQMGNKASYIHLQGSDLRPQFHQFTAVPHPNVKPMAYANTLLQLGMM
ANO1 activ: activates or potentiates the mouse TMEM16A chloride channel | AID 623877 | HEK293 TMEM16A/YFP-H148Q/I152L, iodide quench fluorescence; active compounds read low | B-score at 10 µM | Q8BHY3 | 0.3% of 340,000 active;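 active = fluorescence-ratio B-score plate-corrected deviation score at least 3 library SD below zero, with starting fluorescence score within 5 deviations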;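 note: channel opened by trigger with iodide after compound preincubation; score built on the fluorescence ratio of max minus min over baseline; more negative score means more quench and so TMEM16A activation or potentiation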
TMEM16A inh: mouse TMEM16A channel inhibition, primary screen; Q8BHY3; HEK293 TMEM16A/YFP iodide influx fluorescence, ionomycin; normalized B-score (activity score, 25-100; higher = stronger inhibition) at 10 µM; 1.2% of 310,000 active; AID 588511;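 active = ratio plate-corrected score three or more library SD toward inhibition, starting fluorescence score within five deviations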;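 note: score derived from kinetic fluorescence span divided by baseline fluorescence per well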
PP1 counter: PP1-alpha (human) inhibition in PP5 counter-screen. purified PP1alpha, OMFP fluorescence. inhibition, % at 6.7 µM. 0.9% of 320,000 active. AID 2235;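 active = inhibition above the mean inhibition of all tested compounds plus 3 SD, computed separately for each screening campaign, cut at about 15% in these data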
FID counter: fluorescent intercalator displacement, NS3 helicase counter-screen | inhibition, % at 7.9 µM | AID 1845 | DNA fluorescent intercalator displacement, fluorescence | 0.17% of 290,000 active; in the data active = inhibition above about 37%;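 note: higher means more ethidium bromide displaced from hairpin DNA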
Hits are given with their value; - = inactive; . = no result given; ! = not active in a repeat.

SMILES	PREPL inhibitor	PP5 primary	ANO1 activ	TMEM16A inh	PP1 counter	FID counter
CCN(CC)c1ccc(/C=N/NC(=O)Cc2cccs2)c(O)c1	-	-	-	-	16	-
N#C/C(=C\c1ccc(O)c(O)c1)C(=O)N1CCc2ccccc21	-	-	-	25	-	.
CCOC(=O)c1c(N)sc2c1CCC(CC)C2 (stereo unspecified)	-	-	-	-	-	-
CC(C)CCNC(=O)c1ccc(-c2ccccc2)cc1	-	-	.	-	-	-
CC(CC(=O)Nc1ccc(Cl)c([N+](=O)[O-])c1)c1ccccc1 (stereo unspecified)	-	-	-	100	-	-
CC(C(=O)Nc1ccccc1)c1ccc(-c2ccccc2)c(F)c1 (stereo unspecified)	-	-	-	100	-	-
COc1cc(/C=C2\C(=N)N3N=CSC3=NC2=O)cc(Br)c1OC(=O)c1ccco1	-	-	-8.9	-	-	-
CCOC(=O)c1sc2nc(C)nc(NCc3ccc(Cl)cc3)c2c1C	-	-	-	-	-	-
O=[N+]([O-])c1ccc(Sc2cccc[n+]2[O-])c2nonc12	.	.	-4.9	.	.	-
CC(C)C(NC(=O)c1ccc2c(c1)OCO2)C(=O)N/N=C/c1cccs1 (stereo unspecified)	-	-	-	-	-	-
Cc1cccc2cc(CN(Cc3ccco3)C(c3nnnn3CCc3ccccc3)C(C)C)c(=O)[nH]c12 (stereo unspecified)	-	-	-	-	15.6	-
COc1cc(OC)cc(C(=O)Nn2c(C)nc3ccccc3c2=O)c1	-	-	-	-	-	-
Cc1ccc(C)c(NC(=O)CN2C(=O)NC(C)(c3ccc4c(c3)OCCO4)C2=O)c1 (stereo unspecified)	-	-	-	.	-	.
CC(NC(=O)CN1CCCC1)C12CC3CC(CC(C3)C1)C2 (stereo unspecified)	-	-	-	-	-	-
C=C(C)Cn1c(=O)c2c(nc3n2CC(C)CN3Cc2ccccc2)n(C)c1=O (stereo unspecified)	-	-	-	-	-	-
CC1(c2ccc(OC(F)F)cc2)NC(=O)N(CC(=O)Nc2ccc(OC(F)F)cc2)C1=O (stereo unspecified)	-	-	-14	-	-	-
COc1cc2c(cc1OC)CN(C(=O)/C=C/c1cccc([N+](=O)[O-])c1)CC2	-	-	-	-	-	-
Cc1cc(-c2nnc(CCC(=O)N(C)Cc3cccc4ccccc34)o2)no1	-	-	-	-	-	-
CCOC(=O)C1=C(C)N(CCCCCC(=O)O)C(=O)NC1c1cccc([N+](=O)[O-])c1 (stereo unspecified)	-	-	-	-	-	-
CCC(C(=O)OCC(=O)c1c(N)n(CC(C)C)c(=O)n(C)c1=O)c1ccccc1 (stereo unspecified)	-	-	-	-	-	.
Cc1cccc(C)c1NC(=O)Cn1cc(C=O)c2ccccc21	.	.	-	-	.	-
N#CC[C@H](c1ccccc1)N1CCN(Cc2ccccc2)CCC1=O	-	-	-	-	-	-
CNCCNC[C@H](Cc1cccc2ccccc12)NCCc1ccccc1	-	.	-	.	.	.
O=C(c1cccc(C(=O)N2CCN(Cc3ccccc3)CC2)c1)N1CCN(Cc2ccccc2)CC1	-	-	-	25	-	-
CCn1c(CSc2nc3ccccc3s2)nnc1SCC(=O)c1ccc(O)c(O)c1	-	-	-	-	-	-
SMILES	PREPL inhibitor	PP5 primary	ANO1 activ	TMEM16A inh	PP1 counter	FID counter
CC1C=CC=CC=CC=CC=CC=CC=CC(OC2OC(C)C(O)C(N)C2O)CC2OC(O)(CC(O)CC(O)C(O)CCC(O)CC(O)CC(=O)OC(C)C(C)C1O)CC(O)C2C(=O)O (stereo unspecified)	.	.	-	.	.	.
CCCCCC(=O)N(Cc1ccccc1)c1c(N)n(CCOC)c(=O)[nH]c1=O	-	-	-	-	-	-
COc1ccc(N(Cc2ccccc2)C(=O)CSc2nnc(Cn3nnc4ccccc43)o2)cc1	-	-	-	-	-	-
C[C@@H](NCCc1ccc(O)cc1)[C@@H](O)c1ccc(O)cc1	-	-	-	-	-	.
CCCC1=NN2C(=N)/C(=C\c3ccc(SCc4ccco4)o3)C(=O)N=C2S1	-	-	-	-	43	-
O=C(Nc1nnc(CSCc2ccc(F)cc2)s1)c1cccc([N+](=O)[O-])c1	-	-	-	-	-	-
CCN1C(=O)c2cccc3c(S(=O)(=O)Nc4ccccc4)ccc1c23	-	-	-	-	-	-
O=C(CSc1nnnn1C1CC2CCC1C2)Nc1ccnc2ccccc12 (stereo unspecified)	-	-	-	100	-	-
CCc1ccc(CNc2ccc3c(c2)ncn3CC)cc1	-	-	-6.91	-	-	-
COc1cccc(-c2nc(CS(=O)(=O)CC(=O)Nc3cc(OC)ccc3OC)c(C)o2)c1	-	-	-	-	-	-
CCCCCCCCN1[C@@H](CC(=O)OCC)c2cc(F)ccc2S1(=O)=O	-	-	-	25	-	.
COc1cccc(CNc2cc(CSc3ccc(Cl)cc3)nc(C)n2)c1	-	-	-	100	-	-
COc1ccccc1NC(=O)C1CCN(c2ncnc3c2nc2n3CCCCC2)CC1	-	-	-	-	-	-
CC(=O)N1CCN(C(=O)c2cc3c(s2)CCC(C)C3)CC1 (stereo unspecified)	.	.	-	.	.	.
c1ccc(CC2CCN(c3ncnc4sccc34)CC2)cc1	.	.	-39.9	.	.	-
N#Cc1ccc(OCC(=O)OCC(=O)Nc2cc(C(F)(F)F)ccc2N2CCOCC2)cc1	-	-	-	-	-	-
COc1ccc(CCNCc2cc3ccc(C)cc3[nH]c2=O)cc1OC	-	-	-	-	-	-
CN(C)CCCN(C(=O)COc1ccccc1)c1nc2ccc(Cl)cc2s1	-	-	-6	-	-	-
Cc1ccc(-c2nc(CSCC(=O)N3CCN(c4ccccn4)CC3)c(C)o2)cc1	-	-	-	25	-	-
Cc1cc(C)c2[nH]c(=O)c(CN(Cc3cccs3)C(=S)NCc3ccco3)cc2c1	-	-	-	-	15.8	-
CCc1ccc(NC(=O)Cc2c(C(=O)O)n(C)c3ccccc23)cc1	-	-	-	-	-	-
CCc1ccccc1NC(=O)c1cccc(NC(=O)/C=C/c2ccco2)c1	-	-	-	25	-	-
O=C(COc1ccc(Cl)cc1)Nc1ccccc1C(=O)NCc1cccnc1	-	-	-	-	-	-
Cc1ccc(NC(=O)Cn2c(O)c(N=NC(N)=O)c3ccccc32)cc1	-	-	-	-	-	-
O=[N+]([O-])c1ccc(NC(=S)NCCc2ccc(Cl)cc2)cc1	-	-	-	100	-	-
Cc1cc(C)c(C#N)c(SCC(O)COc2ccc(Br)cc2)n1 (stereo unspecified)	-	-	-	-	-	-
CCOc1ncccc1C(=O)N1CCCSC1=Nc1ccc(C(C)=O)cc1	-	-	-	-	-	-
